The nature of assay [1]: Caspase-3/7 induction in CHO-K1 cells by small molecules, qHTS cell viability counter screen (AID 1346979). Note: nearly all actives have a fitted effect of over 35% in size. Note: potency is the fitted concentration of half-maximal effect. The procedure, abridged: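 Following a 5hr settling period, CHO-K1 cells at 1,500 per well received DMSO-dissolved compounds. Cell viability was quantified 16hr later by CellTiter-Fluor fluorescence, measured after 1hr with reagent at 37C.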
A short description of assay [2]: Caspase-3/7 induction in CHO-K1 cells by small molecules, qHTS assay (AID 1346980). Note: nearly all actives have a fitted effect of over 15% in size. A digest of the protocol: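 Wild-type cells were seeded at 1,500 per well and settled 5 hr at 37 C, 5% CO2, then exposed to DMSO-dissolved compounds for 17 hr. Caspase-Glo 3/7 reagent was added, and luminescence was read after 30min at room temperature.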
The nature of assay [3]: Caspase-3/7 induction in HepG2 cells by small molecules, qHTS cell viability counter screen (AID 1346981). Note: series mostly up to about 92 µM; nearly all actives have a fitted effect of over 30% in size. A digest of the protocol:
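Steps: seed 2,000 HepG2 cells per well; incubate 5 hr at 37 C; pin-add compounds in DMSO; incubate 16 hr; add CellTiter-Fluor; after 1 hr at 37 C and 5% CO2, read fluorescence.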

For assay [4], the target named is Nuclear receptor subfamily 1 group I member 2 (Homo sapiens) (UniProt O75469). In words: Human pregnane X receptor (PXR) small molecule agonists, qHTS assay (AID 1346982). Note: nearly all actives have a fitted effect of over 35% in size. Note: potency is the fitted concentration of half-maximal effect. A digest of the protocol: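 Agonist mode qHTS: PXR-Luc HepG2 cells plated 5 hr before DMSO-dissolved compounds were pinned in, cultured 24 hr at 37 C, 5% CO2; ONE-Glo luminescence readout.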
Assay [5] has as its target Cytochrome P450 2D6 (Homo sapiens) (UniProt P10635). As to the kind of experiment: Cytochrome P450 Family 2 Subfamily D Member 6 (CYP2D6) small molecule antagonists: luciferase reporter qHTS assay (AID 1671196). Note: nearly all actives have a fitted effect of over 50% in size. Note: potency is the fitted concentration of half-maximal effect. A digest of the protocol:
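P450-Glo format: CYP2D6 converts a proluciferin substrate to luciferin in an NADPH-driven reaction lasting 1 h at room temperature. Light output, proportional to CYP2D6 activity, reflects interference by test chemicals.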

The target in assay [6] is Cytochrome P450 2C19 (Homo sapiens) (UniProt P33261). In words: Cytochrome P450 Family 2 Subfamily C Member 19 (CYP2C19) small molecule antagonists: luciferase reporter qHTS assay (AID 1671197). Note: nearly all actives have a fitted effect of over 65% in size. Note: potency is the fitted concentration of half-maximal effect. The procedure, abridged: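 Relative luminescence units recorded 20 min after the detection reagent stopped a 1 h, 37C CYP2C19 reaction on proluciferin substrate, which was started by NADPH regeneration following 10 min room-temperature compound preincubation; ketoconazole positive control.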

For assay [7], the target named is Cytochrome P450 2C9 (Homo sapiens) (UniProt P11712). In words: Cytochrome P450 Family 2 Subfamily C Member 9 (CYP2C9) small molecule antagonists: luciferase reporter qHTS assay (AID 1671198). Note: nearly all actives have a fitted effect of over 50% in size. Note: potency is the fitted concentration of half-maximal effect. The procedure, abridged: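 CYP2C9 activity was measured with a P450-Glo proluciferin substrate. Enzyme–substrate mix was held with compound for 10 min at room temperature, then NADPH regeneration solution was added for 1 h at 37C. Luciferin product was read as luminescence.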

The target of assay [8] is Cytochrome P450 1A2 (Homo sapiens) (UniProt P05177). As to the kind of experiment: Cytochrome P450 Family 1 Subfamily A Member 2 (CYP1A2) small molecule antagonists: luciferase reporter qHTS assay (AID 1671199). Note: nearly all actives have a fitted effect of over 50% in size. Note: potency is the fitted concentration of half-maximal effect. A digest of the protocol:
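Inhibition of CYP1A2 conversion of proluciferin to luciferin, detected by luminescence. Reaction run 1 h at room temperature with NADPH regeneration after brief compound preincubation.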

Assay [9] deals with Voltage-gated inwardly rectifying potassium channel KCNH2 (Homo sapiens) (UniProt Q12809). As to the kind of experiment: Human Ether-a-go-go-Related Gene (hERG) channel small molecule antagonists: fluorescence cell-based qHTS assay (AID 1671200). Note: nearly all actives have a fitted effect of over 50% in size. Note: potency is the fitted concentration of half-maximal effect. The procedure, abridged:
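In this thallium-flux screen, overnight-cultured U2OS cells bearing the channel are dye-loaded in darkness for an hour, rested 10 min at room temperature, and then monitored kinetically at 480/540 nm for two minutes post-stimulus.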

The target in assay [10] is Cytochrome P450 3A4 (Homo sapiens) (UniProt P08684). In words: Cytochrome P450 Family 3 Subfamily A Member 4 (CYP3A4) small molecule antagonists: luciferase reporter qHTS assay (AID 1671201). Note: nearly all actives have a fitted effect of over 50% in size. Note: potency is the fitted concentration of half-maximal effect. A digest of the protocol:
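CYP3A4 activity was followed with a P450-Glo proluciferin substrate. Test compounds in DMSO were preincubated 10 min; NADPH regeneration then ran 1 h, and light output was read 20 min after detection reagent.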

Values joined by “and” are separate entries in the source; they are usually repeats but may differ in a detail not shown here. Equal values may be shown once. Inconclusive results are not listed. Active and inactive are the calls of the source. Calls come from the whole dose curve; as a rule, active = well fitted curve in the direction sought with a large enough effect in the repeat runs; inconclusive = weak or mixed curves; inactive = no such curve, though single readings can be large; an effect the other way counts as inactive or inconclusive.

Nuclear receptor subfamily 1 group I member 2 (Homo sapiens), sequence (O75469 whole entry, looked up): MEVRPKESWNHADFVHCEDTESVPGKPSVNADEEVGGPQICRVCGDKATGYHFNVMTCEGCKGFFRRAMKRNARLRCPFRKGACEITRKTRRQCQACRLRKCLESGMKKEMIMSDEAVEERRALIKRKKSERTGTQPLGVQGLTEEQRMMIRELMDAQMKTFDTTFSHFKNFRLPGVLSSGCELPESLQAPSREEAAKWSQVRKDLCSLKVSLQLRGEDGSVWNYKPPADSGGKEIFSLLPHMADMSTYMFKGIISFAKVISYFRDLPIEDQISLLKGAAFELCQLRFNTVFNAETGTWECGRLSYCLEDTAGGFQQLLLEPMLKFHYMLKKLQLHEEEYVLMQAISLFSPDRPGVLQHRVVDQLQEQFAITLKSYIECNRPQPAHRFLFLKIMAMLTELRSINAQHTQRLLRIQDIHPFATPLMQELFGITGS
Cytochrome P450 2C19 (Homo sapiens), sequence (P33261 whole entry, looked up): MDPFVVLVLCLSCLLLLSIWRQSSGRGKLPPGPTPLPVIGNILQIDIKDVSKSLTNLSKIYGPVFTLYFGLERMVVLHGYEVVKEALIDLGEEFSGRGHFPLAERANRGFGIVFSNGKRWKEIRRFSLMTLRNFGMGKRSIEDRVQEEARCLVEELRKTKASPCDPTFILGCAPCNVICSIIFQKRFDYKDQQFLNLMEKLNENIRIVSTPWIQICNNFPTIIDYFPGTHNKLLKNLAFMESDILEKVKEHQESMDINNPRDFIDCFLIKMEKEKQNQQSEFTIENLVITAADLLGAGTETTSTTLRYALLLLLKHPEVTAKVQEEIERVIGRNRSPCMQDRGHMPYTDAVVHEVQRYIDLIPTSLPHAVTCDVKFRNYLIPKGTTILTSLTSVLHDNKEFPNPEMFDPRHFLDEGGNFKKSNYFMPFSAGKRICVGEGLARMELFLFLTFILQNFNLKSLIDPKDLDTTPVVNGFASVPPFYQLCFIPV
Cytochrome P450 2D6 (Homo sapiens), sequence (P10635 whole entry, looked up): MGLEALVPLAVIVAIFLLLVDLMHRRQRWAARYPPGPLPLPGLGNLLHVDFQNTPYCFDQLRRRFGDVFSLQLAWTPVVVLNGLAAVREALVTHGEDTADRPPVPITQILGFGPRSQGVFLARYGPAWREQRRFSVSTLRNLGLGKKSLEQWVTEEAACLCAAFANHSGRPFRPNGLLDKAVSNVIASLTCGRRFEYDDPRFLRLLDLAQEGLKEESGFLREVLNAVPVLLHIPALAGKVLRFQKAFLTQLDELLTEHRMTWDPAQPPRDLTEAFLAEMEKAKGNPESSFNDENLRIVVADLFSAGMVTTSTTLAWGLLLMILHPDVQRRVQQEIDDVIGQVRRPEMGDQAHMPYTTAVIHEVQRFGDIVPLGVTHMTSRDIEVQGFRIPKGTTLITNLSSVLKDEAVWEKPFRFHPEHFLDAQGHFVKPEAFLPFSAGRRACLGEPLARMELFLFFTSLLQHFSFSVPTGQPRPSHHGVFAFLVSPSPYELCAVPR
Voltage-gated inwardly rectifying potassium channel KCNH2 (Homo sapiens), sequence (Q12809 whole entry, looked up): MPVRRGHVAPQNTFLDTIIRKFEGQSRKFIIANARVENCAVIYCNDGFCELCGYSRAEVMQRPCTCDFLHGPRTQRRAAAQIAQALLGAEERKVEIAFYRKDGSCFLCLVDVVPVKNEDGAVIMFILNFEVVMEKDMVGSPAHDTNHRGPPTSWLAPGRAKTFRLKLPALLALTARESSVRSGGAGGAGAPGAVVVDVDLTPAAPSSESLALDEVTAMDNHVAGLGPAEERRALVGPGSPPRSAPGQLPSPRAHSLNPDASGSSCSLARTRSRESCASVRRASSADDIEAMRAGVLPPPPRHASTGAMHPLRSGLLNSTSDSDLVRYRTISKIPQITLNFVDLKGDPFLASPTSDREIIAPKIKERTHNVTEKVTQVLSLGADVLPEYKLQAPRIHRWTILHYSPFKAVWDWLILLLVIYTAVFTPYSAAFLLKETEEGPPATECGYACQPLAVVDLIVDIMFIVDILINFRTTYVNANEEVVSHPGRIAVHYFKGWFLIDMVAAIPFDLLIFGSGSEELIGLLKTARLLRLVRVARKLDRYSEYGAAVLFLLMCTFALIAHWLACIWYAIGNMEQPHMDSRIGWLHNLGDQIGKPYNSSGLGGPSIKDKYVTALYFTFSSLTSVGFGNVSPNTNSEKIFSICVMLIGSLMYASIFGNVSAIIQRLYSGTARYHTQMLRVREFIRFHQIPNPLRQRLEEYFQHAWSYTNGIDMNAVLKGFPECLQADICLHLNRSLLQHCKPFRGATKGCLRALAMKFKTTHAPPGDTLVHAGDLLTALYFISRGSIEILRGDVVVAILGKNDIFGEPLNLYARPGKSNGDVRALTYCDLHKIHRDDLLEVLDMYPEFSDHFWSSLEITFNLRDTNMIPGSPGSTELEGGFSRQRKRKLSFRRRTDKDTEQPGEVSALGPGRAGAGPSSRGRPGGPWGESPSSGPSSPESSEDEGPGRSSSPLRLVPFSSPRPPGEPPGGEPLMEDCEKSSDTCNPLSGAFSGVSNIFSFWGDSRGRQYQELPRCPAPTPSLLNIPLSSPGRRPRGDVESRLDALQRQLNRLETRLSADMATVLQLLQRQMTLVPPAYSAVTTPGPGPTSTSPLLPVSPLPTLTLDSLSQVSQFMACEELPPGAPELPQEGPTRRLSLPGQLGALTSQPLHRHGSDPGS
Cytochrome P450 2C9 (Homo sapiens), sequence (P11712 whole entry, looked up): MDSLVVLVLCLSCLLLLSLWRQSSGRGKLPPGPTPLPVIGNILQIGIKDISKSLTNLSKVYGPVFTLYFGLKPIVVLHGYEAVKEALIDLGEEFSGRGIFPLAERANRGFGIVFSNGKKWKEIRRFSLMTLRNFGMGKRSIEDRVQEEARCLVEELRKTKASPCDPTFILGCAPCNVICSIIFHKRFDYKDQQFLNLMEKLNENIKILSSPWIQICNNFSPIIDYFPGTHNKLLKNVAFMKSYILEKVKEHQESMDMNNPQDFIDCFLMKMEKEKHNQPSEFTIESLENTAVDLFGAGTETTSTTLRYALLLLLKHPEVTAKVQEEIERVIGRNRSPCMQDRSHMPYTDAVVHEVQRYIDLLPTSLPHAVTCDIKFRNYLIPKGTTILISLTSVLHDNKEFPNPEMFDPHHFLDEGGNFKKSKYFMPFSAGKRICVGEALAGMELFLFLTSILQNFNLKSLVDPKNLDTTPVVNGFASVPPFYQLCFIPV
Cytochrome P450 3A4 (Homo sapiens), sequence (P08684 whole entry, looked up): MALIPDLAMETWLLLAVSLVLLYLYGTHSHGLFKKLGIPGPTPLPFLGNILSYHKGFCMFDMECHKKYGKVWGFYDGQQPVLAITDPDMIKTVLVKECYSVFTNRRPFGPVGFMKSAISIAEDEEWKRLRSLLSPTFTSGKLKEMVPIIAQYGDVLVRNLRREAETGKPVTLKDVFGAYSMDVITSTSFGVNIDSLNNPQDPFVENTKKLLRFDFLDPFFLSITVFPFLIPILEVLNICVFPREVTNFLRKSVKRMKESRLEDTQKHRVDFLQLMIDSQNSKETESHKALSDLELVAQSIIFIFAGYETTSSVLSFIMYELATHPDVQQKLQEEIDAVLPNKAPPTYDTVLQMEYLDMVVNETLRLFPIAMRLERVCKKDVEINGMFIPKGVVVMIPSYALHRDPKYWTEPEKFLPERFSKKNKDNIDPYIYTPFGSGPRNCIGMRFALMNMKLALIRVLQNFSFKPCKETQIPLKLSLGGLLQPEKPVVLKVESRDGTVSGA
Cytochrome P450 1A2 (Homo sapiens), sequence (P05177 whole entry, looked up): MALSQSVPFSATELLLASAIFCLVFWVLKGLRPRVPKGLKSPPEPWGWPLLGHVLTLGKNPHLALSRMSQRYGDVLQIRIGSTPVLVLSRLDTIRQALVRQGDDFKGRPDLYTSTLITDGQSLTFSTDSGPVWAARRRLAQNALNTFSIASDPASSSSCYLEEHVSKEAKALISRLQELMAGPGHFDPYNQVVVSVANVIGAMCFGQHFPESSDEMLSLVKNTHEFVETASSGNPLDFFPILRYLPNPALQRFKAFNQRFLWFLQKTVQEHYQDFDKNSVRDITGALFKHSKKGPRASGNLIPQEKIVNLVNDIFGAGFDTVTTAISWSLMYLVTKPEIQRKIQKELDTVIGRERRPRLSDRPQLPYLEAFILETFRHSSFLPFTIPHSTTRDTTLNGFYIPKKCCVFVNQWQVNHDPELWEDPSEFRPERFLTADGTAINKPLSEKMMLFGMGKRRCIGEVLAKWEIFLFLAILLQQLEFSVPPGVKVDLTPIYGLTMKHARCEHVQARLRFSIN

For the compound `C=CC(=O)OCCN(CC)CC`, the Potency entry in assay [1], in assay [2], in assay [3], in [4], in [5] and in [6] was “inactive” in each case. In addition, the Potency entry in [7], in assay [8], in assay [9] and in assay [10] was “inactive” each time.

Take `CC1CCCCC1`: the Potency entry in assay [1], in assay [2], in assay [3], in assay [4], in assay [5] and in assay [6] was “inactive” each time. Besides, the Potency entry in assay [7], in assay [9] and in assay [10] was “inactive” in each case. For the same compound, the Potency in [8] is 63.3 µM (active).

For the compound `CCCCCCCC(C)=O`, the Potency result in [1], in [2], in assay [3], in assay [4], in assay [5] and in assay [6] was “inactive” throughout. Also, the Potency result in [7], in [9] and in [10] was “inactive” each time. In addition, the Potency in assay [8] is 35.6 µM (active).

As to `O=CC1CC1`, the Potency entry in assay [1], in assay [2], in [3], in assay [4], in [5] and in [6] was “inactive” throughout. Also, the Potency entry in assay [7], in assay [8], in [9] and in assay [10] was “inactive” throughout.

`CCCCCCCC/C=C\CCCCCCCC(=O)N(C)CC(=O)O`: the Potency was 68.6 µM (active) in assay [1] and 44.8 µM (active) in assay [7]. In addition, the Potency entry in assay [2], in assay [3], in assay [4], in [5], in assay [6] and in assay [8] was “inactive” in each case. In addition, the Potency result in assay [9] and in [10] was “inactive” throughout.

Turning to `COc1ccccc1C=O`, the Potency result in assay [1], in [2], in [3], in [4], in [5] and in [6] was “inactive” throughout. For the same compound, the Potency result in assay [7], in assay [8], in [9] and in assay [10] was “inactive” in each case.

For the compound `Cc1ccc2ccc3cccc4ccc1c2c34`, the Potency result in assay [1], in assay [2], in assay [3], in [4] and in assay [9] was “inactive” each time. Moreover, the Potency in assay [5] is 63.2 µM (active); in [6], 28.2 µM (active); in assay [7], 63.2 µM (active); in [8] it was 0.563 µM (active); in assay [10] it was 20 µM (active).

On to `Cc1cncc(C)c1`, for which the Potency result in [1], in assay [2], in assay [3], in [4], in assay [5] and in assay [6] was “inactive” each time. For the same compound, the Potency result in assay [7], in assay [8], in assay [9] and in assay [10] was “inactive” each time.

With `c1ccc(Nc2cccc3ccccc23)cc1`, the Potency in assay [1] is 61.9 µM (active); in [4], 61.9 µM (active) and 30.6 µM (active); in [5] it was 32.1 µM (active); in assay [6], 5.09 µM (active) and 10 µM (active); in assay [7] it was 36.1 µM (active) and 35.6 µM (active); in assay [8], 6.41 µM (active) and 17.8 µM (active). The Potency in assay [9] is 35.1 µM (active) and 17.4 µM (active); in [10], 36.1 µM (active) and 79.6 µM (active). The Potency entry in [2] and in [3] was “inactive” in each case.

`CCCC(C)CCC(C)=O` (stereo not given): the Potency result in assay [1], in [2], in assay [3], in [4], in assay [5] and in [6] was “inactive” in each case. For the same compound, the Potency entry in assay [7], in assay [8], in [9] and in [10] was “inactive” in each case.

For `CCc1c(Br)c(Br)c(Br)c(Br)c1Br`, the Potency entry in [1], in assay [2], in assay [3], in assay [4], in [5] and in [6] was “inactive” throughout. The Potency entry in assay [7], in assay [9] and in [10] was “inactive” each time. Besides, the Potency in [8] is 11.2 µM (active).

As for `OCCCc1cccnc1`, the Potency result in assay [1], in assay [2], in assay [3], in assay [4], in assay [5] and in assay [6] was “inactive” each time. In addition, the Potency entry in [7], in assay [8] and in [9] was “inactive” throughout. The Potency in assay [10] is 15.9 µM (active).

Turning to `COc1cccc(OC)c1O`, the Potency entry in assay [1], in assay [2], in [3], in assay [4], in [9] and in assay [10] was “inactive” throughout. Further, the Potency in [5] is 6.33 µM (active); in assay [6], 39.9 µM (active); in assay [7], 35.6 µM (active); in [8], 35.6 µM (active).

For `C(=C/c1ccccc1)/c1ccccc1`, the Potency result in [1], in assay [2], in assay [3], in assay [4], in [5] and in assay [6] was “inactive” in each case. Besides, the Potency result in assay [7], in assay [8], in assay [9] and in assay [10] was “inactive” throughout.

Consider `O=C[C@H](O)[C@H](O)[C@H](O)CO`, for which the Potency entry in assay [1], in assay [2], in [3], in [4], in [5] and in [6] was “inactive” throughout. The Potency entry in [7], in assay [8], in assay [9] and in assay [10] was “inactive” throughout.

Turning to `CC1=CP(=O)(c2ccccc2)CC1` (stereo not given), the Potency entry in assay [1], in assay [2], in assay [3], in assay [4], in [5] and in assay [6] was “inactive” in each case. Further, the Potency result in assay [7], in assay [8], in assay [9] and in [10] was “inactive” throughout.

Take `CC(=O)C=O`: the Potency result in assay [1], in assay [2], in assay [3], in assay [4], in assay [5] and in assay [6] was “inactive” in each case. The Potency entry in assay [7], in [8], in assay [9] and in assay [10] was “inactive” each time.

For `CCOB(OCC)OCC`, the Potency result in assay [1], in [2], in assay [3], in assay [4], in [5] and in assay [6] was “inactive” each time. The Potency result in assay [7], in assay [8], in assay [9] and in assay [10] was “inactive” each time.

As for `CN1CN(C)CN(C)C1`, the Potency entry in [1], in assay [2], in [3], in [4], in [5] and in [6] was “inactive” throughout. Also, the Potency entry in assay [7], in assay [8], in assay [9] and in [10] was “inactive” each time.

On to `c1ccc2c(c1)CCC2`, for which the Potency entry in [1], in assay [2], in [3], in [4], in assay [5] and in assay [6] was “inactive” each time. Further, the Potency entry in assay [7], in assay [8], in [9] and in [10] was “inactive” in each case.

These data come from PubChem BioAssay (Tox21).
